Consider ten sequences from the OligoGym collection.
Note: reference of the scale not given here.

This experiment addresses AKR1A1. Put plainly: pooled miR-30 sensor sort-seq; sequence = guide strand. Particulars: shRNA.
On to TATAGTCCCATCAGCATTCTTG, for which the sensor-assay potency score (higher = more potent) is -0.715.
The figure for TGTCACAAACAGCTCCTCCCGA is -0.337; for TTGATGTTCTGAAGGATTCGAG it is -0.236.
With TTGGATGTCACAAACAGCTCCT the figure was 0.145.
The figure for TTAACAGCTGCTTTTACCTGAC is -0.112; for TTAGCTGCTTCATCTCTTCTGG it is -0.107; for TACCTGACCAGGCTCACTCTTC it is -0.753.
TAAGGGCATACTTAACAGCTGC: the sensor-assay potency score (higher = more potent) is -0.729.
The figure for TAGTGGGTGGAGTCGTAGCATA is -1.36; for TAAAGGTGAAGTCAAACACCTT it is -1.29.
